The values below come from the supplement of paper PMC7156485.

± gives the standard deviation of the averaged measurements.
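Note: TDF denotes transformed human dermal fibroblasts of mesenchymal origin.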

The test has as its system TDF. The experiment in a line: cell number relative to DMSO (% of DMSO); higher = more cells (less growth inhibition / toxicity). The note with it: concentration: 10 µM; 24 h. The method, boiled down:
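Using 384-well plates with 800 cells per well in RPMI plus 10% FBS, HCC1569 and TDF cells were exposed to compounds at 10 µM, in triplicate, for 24 h at 37 °C. Imaging of six fields per well at ×10 followed H1.0 and DAPI staining. The reported quantity, H1.0 nuclear intensity or cell number, is a median of replicates given as percent of the plate control, and HCC1569 values were smoothed for positional effects.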
As to `CCC(CO)NC(=O)C1C=C2c3cccc4c3c(cn4C)CC2N(C)C1.O=C(O)C=CC(=O)O` (centres undefined) [Methysergide maleate], the cell number was 97.1 ± 7.
As for `COc1cc2c3cc1Oc1c(OO)c(OC)cc4c1C(Cc1ccc(cc1)Oc1cc(ccc1O)CC3N(C)CC2)N(C)CC4.O=S(=O)(O)O` (centres undefined) [Oxyacanthine sulfate], the figure is 11.7.
Under `CNCCc1c[nH]c2ccc(O)cc12.O=C(O)C(=O)O` [N-omega-Methyl-5-hydroxytryptamine oxalate salt] stands 103.
With `CC1CC(C)C(=O)C(C(O)CC2CC(=O)NC(=O)C2)C1` (centres undefined) [Cycloheximide], the cell number was found to be 41.7.
Under `CCN(C)C(=O)Oc1cccc([C@H](C)N(C)C)c1.O=C(O)C(O)C(O)C(=O)O` stands 98.9.
Under `CCCN(CCC)C1CCc2c(F)ccc(O)c2C1.Cl` (stereo not drawn) [S(-)-UH-301 hydrochloride] stands 97.9; under `COc1cc(C(=O)OC2CC3CCC(C2)N3C)ccc1O` (centres undefined) [Fillalbin], 93.9.
As for `OCC1CCCN2CCCCC12` (centres undefined) [Lupinine], the figure is 104; as for `C[N+]1(C)CCc2cc3c(cc2C1C1OC(=O)c2c1ccc1c2OCO1)OCO3.[Br-]` (single isomer, unassigned; (-)) [(-)-Bicuculline methbromide, 1(S), 9(R)], 104; as for `CN1C2CCC1CC(OC(=O)C(CO)c1ccccc1)C2` (centres undefined) [Hyoscyamine], 98.
Turning to `COc1cc(C2c3cc4c(cc3C(O)C3COC(=O)C23)OCO4)cc(OC)c1OC` (centres undefined) [Picropodophyllin], the cell number was found to be 10.9.
In turn, `CN1C2CCCC1CC(=O)C2.Cl` had a cell number of 89.2.
As for `CCCCCCCCCCCCCCC(Br)C(=O)O` (centres undefined) [2-bromohexadecanoic acid], the figure is 107.
Under `COc1ccc2c(c1OC)C(=O)OC2C1c2cc3c(cc2CCN1C)OCO3` (centres undefined) stands 97.5; under `C=CCN1CCC23c4c5ccc(O)c4OC2C(=O)CCC3(O)C1C5.Cl` (centres undefined) [Naloxone hydrochloride], 98.9.
Under `NC(=S)NN=Cc1coc2ccccc2c1=O.[Cl][Cu][Cl]` stands 86; under `NCCN(CCN)N(O)N=O` [1,1-bis(2-aminoethyl)-2-hydroxy-3-oxotriazane], 97.5; under `CN(C)C(=O)Oc1ccc[n+](C)c1.[Br-]` [Pyridostigmine bromide], 107.
`Cl.N[C@@H](CCl)C(=O)O` [beta-Chloro-L-alanine hydrochloride]: the cell number is 97.8.
Regarding `Cc1ccc(S(=O)(=O)NC(CCCCN)C(=O)CCl)cc1.Cl` [Na-p-Tosyl-L-lysine chloromethyl ketone hydrochloride], the cell number amounted to 104.
Under `CCCCc1ccc(C(=O)O)nc1` [Fusaric acid] stands 110; under `Br.C=CCN1CCc2cccc3c2C1Cc1ccc(O)c(O)c1-3` (stereo not drawn) [R(-)-N-Allylnorapomorphine hydrobromide], 85.6; under `Cc1cc(O)c2c(=O)c3c(O)cc(O)c4c5c(O)cc(O)c6c(=O)c7c(O)cc(C)c8c1c2c(c34)c(c78)c65` [Hypericin], 100 ± 2.6.
As for `Cl.O=C(OC1CCN(CCCl)CC1)C(c1ccccc1)c1ccccc1` [4-Diphenylacetoxy-N-(2-chloroethyl)piperidine hydrochloride], the figure is 94.9.
Regarding `CC(N)C(=O)OC(C)(C)Cc1ccc(Cl)cc1.Cl` (centres undefined) [Alaproclate hydrochloride], the cell number was found to be 111.
Under `CC1CCC2C(C)C3C(CC4C5CCC6CC(O)CCC6(C)C5CCC43C)N2C1` (centres undefined) [Demissidine] stands 92.2; under `Cl.O=C(N[C@H]1CN2CCC1CC2)c1c[nH]c2ccsc2c1=O`, 94.7.
Under `C#C[C@]1(O)CC[C@H]2[C@@H]3CC[C@H]4Cc5nc6nc7ccccc7n6cc5C[C@]4(C)[C@H]3CC[C@@]21C` stands 88.1; under `CN1CC(C(=O)NC2(C)OC3(O)C4CCCN4C(=O)C(Cc4ccccc4)N3C2=O)CC2c3cccc4[nH]cc(c34)CC21.CS(=O)(=O)O` (centres undefined) [Dihydroergotamine mesylate], 102; under `O=[N+]([O-])c1cc(O)c(O)c([N+](=O)[O-])c1` [3,5-Dinitrocatechol], 107.
Under `CCCN1CCCC(c2cccc(C#N)c2)C1.Cl` (stereo not drawn) [S(-)-DS 121 hydrochloride] stands 96.1; under `CCC1(C2=NCCN2)Cc2ccccc2O1.Cl` (centres undefined) [Efaroxan hydrochloride], 105; under `O=P1(NCCCl)OCCCN1CCCl` (centres undefined) [Ifosfamide], 105.
`CC(=O)OC1C2C(OC(=O)Cc3ccccc3)C(C)CC2(OC(C)=O)C(=O)C(C)=CC2C(CCC13CO3)C2(C)C` (centres undefined) [Euphorbiasteroid] gave a cell number of 106.
Consider `CN1CC(C(=O)NC2(C)OC3(O)C4CCCN4C(=O)C(Cc4ccccc4)N3C2=O)CC2c3cccc4[nH]cc(c34)CC21.CS(=O)(=O)O` (centres undefined) [Dihydroergotamine methanesulfonate], for which the cell number was found to be 108.
As for `Cl.Cl.Clc1ccc(N2CC3CCC(C2)N3)nn1`, the figure is 110.
For the compound `C[N+]1(C)C2CCC1CC(OC(=O)C(CO)c1ccccc1)C2.[Br-]` (centres undefined) [Atropine methyl bromide], the cell number was found to be 105.
`O=C(O)C(=O)c1cn(Cc2ccccc2)c2ccc(-c3ccc(OC(F)(F)F)cc3)cc12` came in with a cell number of 106.
`CCCCCC=CCC=CCC=CCC=CCCCC(=O)NCCO` [Anandamide (20:4, n-6)] yielded a cell number of 94.1.
